# Bioassay records from PubChem BioAssay.
# ST2 IL33 inh: IL1RL1 inhibition. AID 1259354. actives 2.3% (n = 78,000). inhibition, % for hits at 17 µM. AlphaLISA ST2-Fc/biotin-IL-33 interaction, 1 h; in the data active = inhibition above about 30%
# Target sequence (Q01638 whole entry, looked up): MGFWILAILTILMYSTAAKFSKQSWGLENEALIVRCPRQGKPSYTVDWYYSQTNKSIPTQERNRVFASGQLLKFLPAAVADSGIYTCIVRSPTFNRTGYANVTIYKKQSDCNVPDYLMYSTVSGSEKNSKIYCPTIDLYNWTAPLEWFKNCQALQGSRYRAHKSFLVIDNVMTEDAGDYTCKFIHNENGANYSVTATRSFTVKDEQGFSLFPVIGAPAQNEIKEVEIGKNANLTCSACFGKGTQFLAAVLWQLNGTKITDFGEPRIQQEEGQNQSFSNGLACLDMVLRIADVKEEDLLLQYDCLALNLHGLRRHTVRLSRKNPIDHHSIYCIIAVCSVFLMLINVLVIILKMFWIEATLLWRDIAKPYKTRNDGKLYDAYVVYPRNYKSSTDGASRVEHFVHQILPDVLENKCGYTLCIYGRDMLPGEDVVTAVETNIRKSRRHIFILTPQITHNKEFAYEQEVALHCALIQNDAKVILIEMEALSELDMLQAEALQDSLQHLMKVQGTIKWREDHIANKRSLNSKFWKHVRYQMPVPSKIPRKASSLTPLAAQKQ
# Numbers without * were called inactive; i = inactive; ! = not active in a repeat. Only a selection was taken, and hits are over-represented in it overall.
SMILES,ST2 IL33 inh
Cc1ccc(-c2csc(NC(=O)c3cc(=O)c4ccccc4o3)n2)c(C)c1,i
CC(C)(C)c1ccc(S(=O)(=O)N=C2C=CC(=O)c3ccccc32)cc1,44%*
COc1ccc(CNC(=O)NCCc2nc3cccnc3n2Cc2ccccc2)cc1,63%*
Cc1nc2c(C(=O)NCCN(C)Cc3ccccc3)cnn2c(C)c1Cc1ccccc1,i
Cc1nc(N2CCCCCCC2)ncc1C(C)NCc1cnc(C)n1C (stereo not drawn),i
Nc1ccc(Br)cc1-c1nc2ccccc2[nH]c1=O,i
Cc1nnc(SCCC(=O)N2CCCC3(CCN(C)CC3)CC2)s1,i
Cc1nnc(Nc2cccc(C(F)(F)F)c2)[nH]c1=O,i
O=C(Nc1ccc(-c2nc3ccccc3s2)cc1)C(F)(F)F,i
N#C/C(=C\c1ccc(Cl)cc1)c1nc(C2CC2)cs1,66%*
Cc1ccc(S(=O)(=O)N2CCCCC2)cc1[N+](=O)[O-],i
CC1(C(=O)NC2CCCCCC2)CCC(=O)N1Cc1ccc(F)cc1 (stereo not drawn),i
NC(=O)c1ccccc1NC(=O)c1cccc(I)c1,i
NC(=O)c1c(NC(=O)c2cc(-c3cccs3)on2)sc2c1CCCC2,i
COc1ccc(C(C)=O)cc1CSc1nc2ccccc2s1,i
Cc1cccc(-c2noc([C@@H]3C[C@@H](O)CN3Cc3cccs3)n2)c1,i
CC(C)Oc1ccc(C(CCN2C(=O)CCC2=O)c2ccccc2)cc1 (stereo not drawn),i
COc1cc2c(cc1CN1CCCC1c1nc(C(C)C)no1)OCCCO2 (stereo not drawn),i
CC[C@H]1CN(C(=O)c2ccccc2)CC[C@H]1CC(=O)N1CCC(C(N)=O)CC1,i
CC(C)NS(=O)(=O)c1cc(NC2CCCCC2)cc(C(=O)NC2Cc3ccccc3C2)c1,30%*
O=C(Cn1nc(-c2ccccc2)ccc1=O)NCCCN1CCC(Cc2ccccc2)CC1,53%*
CSc1nccc(-c2c(C)cc(C)cc2C)n1,i
COc1ccc(OC)c(NC(=O)CN2C(=O)C3C4CCC(C4)C3C2=O)c1 (stereo not drawn),i
O=C(Nc1cccc(NC(=O)c2ccco2)c1)c1cccc(Br)c1,53%*
COCCNC(=O)C1c2cc(OC)c(OC)cc2C(=O)N(C)C1c1ccc(OC)cc1 (stereo not drawn),i
SMILES,ST2 IL33 inh
CC(=O)NC(=O)c1cc2cc(Br)ccc2oc1=Nc1ccc(F)cc1,i
N#Cc1c(-c2ccccc2)c(C#N)c2nc3ccccc3n2c1N,32%*
COCCNC(=O)CSc1nc(-c2cccc(Cl)c2)nc2cc(=O)[nH]n12,i
O=C(CNS(=O)(=O)c1ccc(Br)s1)NCc1cccnc1,i
Cc1c(CN2CCCC(c3ccn[nH]3)C2)[nH]c2ccc(F)cc12 (stereo not drawn),i
OCC1CCCN(Cc2ccc3c(c2)Cc2ccccc2-3)C1 (stereo not drawn),98%*
CCCS(=O)(=O)N1CCC(C(=O)NCCN2CCCC2)CC1,i
COc1cccc(-c2nc3cc(Cl)ccc3o2)c1,i
Cc1cc(CNC(=O)C2CC(=O)Nc3ccc(F)cc32)c2[nH]c(C)c(C)c2c1 (stereo not drawn),i
CCOc1cc(C2NC(=O)NC(C)=C2C(=O)OCCOC(C)C)ccc1O (stereo not drawn),i
CCSC1=N/C(=C\c2ccc(N(CC)CC)cc2OC)C(=O)S1,65%*
CCOc1ccccc1/C=C1\N=C(c2ccc(OC)c([N+](=O)[O-])c2)OC1=O,i
N#Cc1ccccc1-c1nc2c3c(c(N)ccc3n1)C(=O)c1ccccc1-2,42%*
COc1cc(OC)c(OC)cc1CN1CCN(c2cc(C)ccc2C)CC1,35%*
O=C1NC(=Nc2ccccc2)SC1Cc1ccccc1 (stereo not drawn),i
Cc1ccc(CN2C[C@H](O)C[C@H]2c2nc(-c3cccc([N+](=O)[O-])c3)no2)cc1,i
COc1cc(C=O)ccc1OCCc1ccccc1,i
Cc1ccc(S(=O)(=O)N2CCc3ccccc32)cc1C(N)=O,i
Cc1cccc(-c2cn[nH]c2C2CCN(C(=O)C3=NNC(=O)CC3)CC2)c1,i
CC(=O)c1ccc(OC(=O)c2cc3cc(Br)ccc3oc2=O)cc1,i
O=C1CC(c2ccccc2Cl)CC2=C1C(c1ccc(O)cc1)Nc1ccccc1N2 (stereo not drawn),i
CCC(=O)Nc1ccc(-c2nc3ncccc3o2)cc1,i
CC(C)C(=O)Nc1c(C(=O)Nc2ccccc2F)oc2ccccc12,i
COc1ccc(Cn2c(CNS(=O)(=O)c3ccc(Cl)cc3)nc3cccnc32)cc1,i
CCc1c(C)c(C#N)c2nc3ccccc3n2c1NCCOC,i
CCOC(=O)C1=C(C)Nc2nnnn2C1c1ccc(N(C)C)cc1 (stereo not drawn),i
Cc1ccc(NC2=CC(=NS(=O)(=O)c3ccc(F)cc3)c3ccccc3C2=O)cc1,69%*
